Measurements published in the supplement of paper PMC10849652.
About 8,800 targets were measured; listed, in parts, are those with a hit and a random draw of the rest. About 0.5% of all pairs of compound and target were hits.

These targets were tested with O=C(O)c1ccc2c(c1)nc(Nc1cccc(Cl)c1)c1ccncc12 [silmitasertib] (assay: log2 fold change, soluble protein after heating vs DMSO (PISA); higher = thermal stabilisation; K562 lysate, 10 uM; active = over 0.2 and 3.5 SD of the protein, either way, in both replicates (recomputed)).
Outline: (§1)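 Dounce homogenisation of K562 pellets in PBS pH 7.4 with 1 mM MgCl2 produced a crude extract, used at 1 mg/mL protein. Exposure to 10 μM compound lasted 30 min, and aliquots were then heated for 3 min across 48°C-58°C, pooled and brought to 0.5% NP-40 at 4°C. The supernatant after 21,000xg for 90 min was quantified by TMTpro 16plex LC-MS/MS with channel sums equalised. Duplicate values are given as log-two fold change in thermal stability relative to solvent controls.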

Sequence of UniProt Q9NXJ5 (Q9NXJ5 whole entry, looked up): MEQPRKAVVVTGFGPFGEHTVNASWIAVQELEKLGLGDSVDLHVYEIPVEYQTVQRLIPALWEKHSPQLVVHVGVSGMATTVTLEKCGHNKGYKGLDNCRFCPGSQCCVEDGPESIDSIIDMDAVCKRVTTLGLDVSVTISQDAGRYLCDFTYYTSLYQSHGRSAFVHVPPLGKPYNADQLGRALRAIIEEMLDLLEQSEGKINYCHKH
Sequence of UniProt Q9Y2I7 (Q9Y2I7 whole entry, looked up): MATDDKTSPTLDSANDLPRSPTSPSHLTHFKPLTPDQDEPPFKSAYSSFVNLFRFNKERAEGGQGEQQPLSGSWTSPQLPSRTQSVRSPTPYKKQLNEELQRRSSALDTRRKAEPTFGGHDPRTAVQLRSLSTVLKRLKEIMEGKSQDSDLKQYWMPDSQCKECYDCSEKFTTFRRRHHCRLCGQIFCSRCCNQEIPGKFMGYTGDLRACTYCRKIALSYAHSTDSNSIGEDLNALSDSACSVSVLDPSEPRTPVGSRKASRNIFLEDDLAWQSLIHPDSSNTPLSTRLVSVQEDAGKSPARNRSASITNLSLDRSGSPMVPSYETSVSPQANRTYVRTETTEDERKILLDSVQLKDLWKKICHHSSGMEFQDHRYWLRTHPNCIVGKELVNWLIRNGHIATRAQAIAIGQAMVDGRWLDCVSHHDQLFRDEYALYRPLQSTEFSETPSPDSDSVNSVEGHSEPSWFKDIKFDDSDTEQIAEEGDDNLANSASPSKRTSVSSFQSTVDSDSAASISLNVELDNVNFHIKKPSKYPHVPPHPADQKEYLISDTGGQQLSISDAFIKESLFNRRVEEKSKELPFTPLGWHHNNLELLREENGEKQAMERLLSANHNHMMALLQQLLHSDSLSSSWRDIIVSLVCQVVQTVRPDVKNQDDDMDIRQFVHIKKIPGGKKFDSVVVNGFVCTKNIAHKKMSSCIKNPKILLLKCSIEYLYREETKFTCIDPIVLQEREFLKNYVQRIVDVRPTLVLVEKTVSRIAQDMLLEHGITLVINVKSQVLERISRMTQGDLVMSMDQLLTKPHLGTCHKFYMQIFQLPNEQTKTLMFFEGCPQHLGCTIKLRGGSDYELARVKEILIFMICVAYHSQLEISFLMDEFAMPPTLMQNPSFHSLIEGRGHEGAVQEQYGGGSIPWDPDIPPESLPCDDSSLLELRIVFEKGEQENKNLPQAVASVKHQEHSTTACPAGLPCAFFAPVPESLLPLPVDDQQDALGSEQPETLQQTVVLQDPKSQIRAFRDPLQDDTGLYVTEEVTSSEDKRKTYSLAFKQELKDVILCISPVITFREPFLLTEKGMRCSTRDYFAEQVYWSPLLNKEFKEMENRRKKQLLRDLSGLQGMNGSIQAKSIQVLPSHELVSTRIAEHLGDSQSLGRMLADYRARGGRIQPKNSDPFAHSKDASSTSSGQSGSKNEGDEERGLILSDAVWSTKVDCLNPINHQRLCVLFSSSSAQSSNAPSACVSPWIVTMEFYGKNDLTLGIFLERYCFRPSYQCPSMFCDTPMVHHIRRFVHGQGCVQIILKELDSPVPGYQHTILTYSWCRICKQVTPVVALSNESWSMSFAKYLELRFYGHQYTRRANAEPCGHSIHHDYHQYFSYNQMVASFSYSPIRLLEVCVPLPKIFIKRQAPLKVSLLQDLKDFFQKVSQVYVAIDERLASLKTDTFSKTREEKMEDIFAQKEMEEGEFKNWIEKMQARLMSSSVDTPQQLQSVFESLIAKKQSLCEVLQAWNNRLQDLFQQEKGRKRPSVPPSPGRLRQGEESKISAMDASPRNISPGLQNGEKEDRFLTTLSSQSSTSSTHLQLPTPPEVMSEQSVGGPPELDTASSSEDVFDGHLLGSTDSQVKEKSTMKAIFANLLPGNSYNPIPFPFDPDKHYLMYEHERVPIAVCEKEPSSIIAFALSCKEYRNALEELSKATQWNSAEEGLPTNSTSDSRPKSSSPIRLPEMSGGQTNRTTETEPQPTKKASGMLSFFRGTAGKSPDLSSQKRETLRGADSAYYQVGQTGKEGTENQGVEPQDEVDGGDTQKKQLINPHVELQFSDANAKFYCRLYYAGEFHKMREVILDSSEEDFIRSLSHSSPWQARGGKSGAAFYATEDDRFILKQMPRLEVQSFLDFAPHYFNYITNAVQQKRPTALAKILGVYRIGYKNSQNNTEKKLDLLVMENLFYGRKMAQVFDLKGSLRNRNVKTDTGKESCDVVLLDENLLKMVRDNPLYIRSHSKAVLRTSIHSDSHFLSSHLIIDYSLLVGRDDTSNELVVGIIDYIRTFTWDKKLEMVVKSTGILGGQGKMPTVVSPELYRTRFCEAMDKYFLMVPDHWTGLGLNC
Sequence of UniProt O15031 (O15031 whole entry, looked up): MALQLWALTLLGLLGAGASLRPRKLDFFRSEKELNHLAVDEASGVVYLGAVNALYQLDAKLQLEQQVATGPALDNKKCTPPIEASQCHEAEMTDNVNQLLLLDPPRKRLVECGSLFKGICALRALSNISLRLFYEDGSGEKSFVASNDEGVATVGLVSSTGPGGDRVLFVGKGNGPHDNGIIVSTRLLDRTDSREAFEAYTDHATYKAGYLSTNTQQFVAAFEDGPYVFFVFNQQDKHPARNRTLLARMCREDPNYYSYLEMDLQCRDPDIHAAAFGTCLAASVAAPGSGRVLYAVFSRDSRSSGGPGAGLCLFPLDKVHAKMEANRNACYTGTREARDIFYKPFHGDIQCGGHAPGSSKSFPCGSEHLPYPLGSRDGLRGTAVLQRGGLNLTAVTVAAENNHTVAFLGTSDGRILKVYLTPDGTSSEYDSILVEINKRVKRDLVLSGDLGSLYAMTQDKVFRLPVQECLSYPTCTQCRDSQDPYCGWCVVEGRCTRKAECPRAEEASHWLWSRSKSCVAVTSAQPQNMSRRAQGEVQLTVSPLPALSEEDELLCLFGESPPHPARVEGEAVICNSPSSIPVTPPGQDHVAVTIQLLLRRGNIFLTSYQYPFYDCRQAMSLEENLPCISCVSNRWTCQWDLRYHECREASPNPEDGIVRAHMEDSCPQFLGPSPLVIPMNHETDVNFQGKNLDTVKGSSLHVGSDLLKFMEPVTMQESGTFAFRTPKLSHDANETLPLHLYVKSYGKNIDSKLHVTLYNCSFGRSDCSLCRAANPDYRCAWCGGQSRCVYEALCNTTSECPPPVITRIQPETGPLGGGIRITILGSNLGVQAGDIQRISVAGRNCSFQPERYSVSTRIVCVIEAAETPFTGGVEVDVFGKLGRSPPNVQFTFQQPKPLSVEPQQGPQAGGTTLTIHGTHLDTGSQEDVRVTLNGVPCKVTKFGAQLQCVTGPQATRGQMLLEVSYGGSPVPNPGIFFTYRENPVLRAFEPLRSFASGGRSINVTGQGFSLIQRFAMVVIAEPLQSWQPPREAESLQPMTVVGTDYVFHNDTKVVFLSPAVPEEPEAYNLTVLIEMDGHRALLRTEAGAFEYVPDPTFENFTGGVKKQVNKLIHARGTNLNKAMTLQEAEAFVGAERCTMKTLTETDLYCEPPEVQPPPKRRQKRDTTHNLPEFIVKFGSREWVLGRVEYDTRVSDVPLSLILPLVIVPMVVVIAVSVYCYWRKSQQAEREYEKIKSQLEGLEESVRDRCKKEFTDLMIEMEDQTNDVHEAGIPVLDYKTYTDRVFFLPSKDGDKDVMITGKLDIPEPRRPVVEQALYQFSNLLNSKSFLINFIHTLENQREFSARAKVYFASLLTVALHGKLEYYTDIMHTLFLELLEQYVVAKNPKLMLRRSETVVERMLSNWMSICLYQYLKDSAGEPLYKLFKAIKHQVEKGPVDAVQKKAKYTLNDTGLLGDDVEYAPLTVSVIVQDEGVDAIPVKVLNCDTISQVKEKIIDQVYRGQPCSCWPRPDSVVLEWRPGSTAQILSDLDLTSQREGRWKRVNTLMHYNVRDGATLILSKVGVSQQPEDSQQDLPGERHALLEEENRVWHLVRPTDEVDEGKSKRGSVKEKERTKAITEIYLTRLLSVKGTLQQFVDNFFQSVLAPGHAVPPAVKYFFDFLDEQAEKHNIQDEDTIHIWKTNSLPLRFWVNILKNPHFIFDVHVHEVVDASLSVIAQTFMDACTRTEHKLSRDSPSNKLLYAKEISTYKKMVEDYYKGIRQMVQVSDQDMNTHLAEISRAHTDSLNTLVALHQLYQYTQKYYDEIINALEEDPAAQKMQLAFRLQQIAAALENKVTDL
Sequence of UniProt O60927 (O60927 whole entry, looked up): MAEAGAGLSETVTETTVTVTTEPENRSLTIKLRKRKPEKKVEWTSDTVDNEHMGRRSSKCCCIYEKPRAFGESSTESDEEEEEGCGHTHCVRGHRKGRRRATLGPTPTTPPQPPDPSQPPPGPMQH
Sequence of UniProt O43175 (O43175 whole entry, looked up): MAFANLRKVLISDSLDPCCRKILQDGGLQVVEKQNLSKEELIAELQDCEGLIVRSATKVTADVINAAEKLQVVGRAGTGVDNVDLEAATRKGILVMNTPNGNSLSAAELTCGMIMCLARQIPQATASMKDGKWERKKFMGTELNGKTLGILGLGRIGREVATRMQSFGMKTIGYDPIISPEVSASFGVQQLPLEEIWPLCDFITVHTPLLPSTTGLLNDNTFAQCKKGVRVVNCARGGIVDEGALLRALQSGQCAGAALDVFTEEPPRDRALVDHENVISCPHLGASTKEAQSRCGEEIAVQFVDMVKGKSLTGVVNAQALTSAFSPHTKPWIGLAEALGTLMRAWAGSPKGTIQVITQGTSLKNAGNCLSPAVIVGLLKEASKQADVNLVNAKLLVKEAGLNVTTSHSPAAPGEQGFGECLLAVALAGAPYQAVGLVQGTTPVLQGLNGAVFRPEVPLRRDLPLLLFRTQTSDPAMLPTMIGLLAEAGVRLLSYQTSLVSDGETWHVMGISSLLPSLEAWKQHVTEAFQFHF
Sequence of UniProt Q9BSG0 (Q9BSG0 whole entry, looked up): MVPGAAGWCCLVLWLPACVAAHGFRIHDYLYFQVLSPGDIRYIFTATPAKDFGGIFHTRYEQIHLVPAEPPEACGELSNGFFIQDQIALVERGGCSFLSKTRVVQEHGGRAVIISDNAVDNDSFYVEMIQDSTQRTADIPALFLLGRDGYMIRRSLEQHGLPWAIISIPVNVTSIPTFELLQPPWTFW

Target | log2 fold change
POM121C (UniProt A8CG34) | -0.196 (inactive)
PPP2R5C isoform 4 (UniProt Q13362) | -0.067 (inactive)
POLD1 (UniProt P28340) | 0.016 (inactive)
PLXNB2 (UniProt O15031) | 0.001 (inactive)
PIKFYVE (UniProt Q9Y2I7) | 0.03 (inactive)
PTGES2 (UniProt Q9H7Z7) | 0.304 (inactive)
PPME1 (UniProt Q9Y570) | 0.185 (inactive)
PPP1R11 (UniProt O60927) | 0.034 (inactive)
PTK2 isoform 2 (UniProt Q05397) | 0.046 (inactive)
PCBP2 (UniProt F8W0G4) | 0.025 (inactive)
PICALM (UniProt H0YCY1) | -0.07 (inactive)
PHKA1 (UniProt P46020) | 0.184 (inactive)
PCBP2 (UniProt F8VRH0) | -0.441 (inactive)
PLXND1 (UniProt Q9Y4D7) | 0.174 (inactive)
PIP5K1A (UniProt Q99755) | -0.033 (inactive)
PKN1 isoform 2 (UniProt Q16512) | -0.012 (inactive)
NA (UniProt Q4G0T1) | 0.092 (inactive)
PGPEP1 (UniProt Q9NXJ5) | 0.009 (inactive)
PRADC1 (UniProt Q9BSG0) | -0.041 (inactive)
PHGDH (UniProt O43175) | 0.031 (inactive)
PTK2B (UniProt Q14289) | 0.021 (inactive)
PDPK1 (UniProt O15530) | 0.09 (inactive)
PCF11 (UniProt O94913) | -0.023 (inactive)
PPP2R3C (UniProt Q969Q6) | 0.086 (inactive)
PDE4DIP (UniProt E9PS60) | 0.082 (inactive)
PRR4 (UniProt Q16378) | -0.176 (inactive)
PHKA2 (UniProt P46019) | 0.105 (inactive)
PYGO2 (UniProt Q9BRQ0) | -0.067 (inactive)

These targets were tested with O=C1NC(=O)C(c2cnc3ccccn23)=C1c1cn2c3c(cc(F)cc13)CN(C(=O)N1CCCCC1)CC2 in the same assay as above.
Outline: as §1

Target | log2 fold change
PPP2R5C isoform 4 (UniProt Q13362) | 0.074 (inactive)
POLD1 (UniProt P28340) | 0.005 (inactive)
PLXNB2 (UniProt O15031) | 0.019 (inactive)
PIKFYVE (UniProt Q9Y2I7) | -0.026 (inactive)
PTGES2 (UniProt Q9H7Z7) | 0.12 (inactive)
PPP1R11 (UniProt O60927) | 0.028 (inactive)
PNPLA4 (UniProt P41247) | -0.093 (inactive)
PHKA1 (UniProt P46020) | -0.001 (inactive)
PHOSPHO2 (UniProt C9JD35) | 0.004 (inactive)
PRG4 (UniProt Q92954) | -0.145 (inactive)
PCBP2 (UniProt F8VRH0) | 0.006 (inactive)
PDIA4, A0A499FI48 | 0.045 (inactive)
PLXND1 (UniProt Q9Y4D7) | 0.018 (inactive)
PIP5K1A (UniProt Q99755) | 0.047 (inactive)
PKN1 isoform 2 (UniProt Q16512) | -0.138 (inactive)
NA (UniProt Q4G0T1) | -0.036 (inactive)
PFN3 (UniProt P60673) | -0.142 (inactive)
PGPEP1 (UniProt Q9NXJ5) | 0.012 (inactive)
PRADC1 (UniProt Q9BSG0) | -0.012 (inactive)
PHGDH (UniProt O43175) | 0.028 (inactive)
PTK2B (UniProt Q14289) | -0.088 (inactive)
PDPK1 (UniProt O15530) | 0.004 (inactive)
PCF11 (UniProt O94913) | -0.001 (inactive)
PDE4DIP (UniProt E9PS60) | 0.039 (inactive)
PHKA2 (UniProt P46019) | -0.048 (inactive)
PHC1 (UniProt P78364) | 0.151 (inactive)
PYGO2 (UniProt Q9BRQ0) | -0.003 (inactive)

What follows are targets tested with c1cn2cc(-c3ccc4cn[nH]c4c3)nc(Nc3ccc(N4CCOCC4)cc3)c2n1 [entospletinib] in the same assay as above.
Outline: as §1

Target | log2 fold change
POLR2F (UniProt U3KPV3) | -0.113 (inactive)
PPP2R5C isoform 4 (UniProt Q13362) | -0.012 (inactive)
PFN1 (UniProt I3L3D5) | -0.194 (inactive)
POLD1 (UniProt P28340) | -0.009 (inactive)
PLXNB2 (UniProt O15031) | -0.03 (inactive)
PIKFYVE (UniProt Q9Y2I7) | -0.014 (inactive)
PTGES2 (UniProt Q9H7Z7) | 0.085 (inactive)
PPME1 (UniProt Q9Y570) | -0.063 (inactive)
PPP1R11 (UniProt O60927) | -0.029 (inactive)
PNPLA4 (UniProt P41247) | -0.046 (inactive)
PECR (UniProt Q9BY49) | 0.115 (inactive)
PTK2 isoform 2 (UniProt Q05397) | 0.007 (inactive)
PCBP2 (UniProt F8W0G4) | -0.088 (inactive)
PHKA1 (UniProt P46020) | -0.01 (inactive)
PHOSPHO2 (UniProt C9JD35) | 0.155 (inactive)
PPP1R14C (UniProt Q8TAE6) | -0.046 (inactive)
PKN1 isoform 2 (UniProt Q16512) | -0.009 (inactive)
PFN3 (UniProt P60673) | -0.134 (inactive)
PGPEP1 (UniProt Q9NXJ5) | -0.049 (inactive)
PHGDH (UniProt O43175) | 0.016 (inactive)
PTK2B (UniProt Q14289) | -0.002 (inactive)
PDPK1 (UniProt O15530) | -0.007 (inactive)
PCF11 (UniProt O94913) | 0.016 (inactive)
PPP2R3C (UniProt Q969Q6) | 0.074 (inactive)
PHF14 (UniProt O94880) | 0.039 (inactive)
PDE4DIP (UniProt E9PS60) | 0.103 (inactive)
PRR4 (UniProt Q16378) | 0.302 (inactive)
PHKA2 (UniProt P46019) | -0.012 (inactive)
PHC1 (UniProt P78364) | 0.073 (inactive)
PYGO2 (UniProt Q9BRQ0) | 0.269 (active)
